The panel holds about 83,000 compounds, 20% with a hit somewhere; the sample as a whole holds those more often.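 Activity criterion: percent growth below 10, measured after cells in 96-well plates were exposed to a single compound concentration for 48 hours.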 Active and inactive are the calls of the source.
What was measured:
Test in all cases: NCI-60 one-dose screen, 48 h (100 = growth as untreated, 0 = no growth, -100 = all killed)
Conditions in all cases: 10 µM unless noted
[1] = system: HCT-15 colon
[2] = system: HT29 colon
[3] = system: SNB-75 CNS
[4] = system: SNB-19 CNS
[5] = system: U251 CNS
[6] = system: PC-3 prostate
[7] = system: SK-MEL-5 melanoma
[8] = system: UACC-62 melanoma
[9] = system: LOX IMVI melanoma
[10] = system: SK-MEL-28 melanoma

Measured: growth

O=c1[nH]ccc2nc(N3CCC(O)CC3)nc(Nc3cccc(C(F)(F)F)c3)c12
inactive: [1] 49.9% | [2] 71.6% | [3] 87.1% | [4] 98.9% | [5] 55.2% | [6] 30.6% | [8] 32% | [9] 56.2% | [10] 76.1%
active: [7] -55.9%

CCC1(C(N)=O)CC2C=CC1CC2 (stereo not given)
inactive: [1] 109% | [2] 106% | [3] 95.9% | [4] 90.2% | [5] 110% | [6] 103% | [7] 98.7% | [8] 104% | [9] 96.2% | [10] 125%

O=C1CN(CCN2CC(=O)NC(=O)C2)CC(=O)N1
inactive: [1] 114% | [2] 110% | [3] 76.1% | [4] 99% | [5] 100% | [6] 89.8% | [7] 87% | [8] 86.5% | [9] 93.7% | [10] 121%

O=C(N/N=C1\SCC(=O)N1c1ccccc1)c1cc(-c2cc3ccccc3o2)nn1-c1ccccc1
inactive: [1] 106% | [2] 107% | [3] 101% | [4] 104% | [5] 103% | [6] 86.9% | [7] 101% | [8] 134% | [9] 107% | [10] 110%

O=C(Nc1ccc(-n2ccc3c(NC(=O)c4ccccc4)nccc32)cc1)c1ccc(Cl)c(C(F)(F)F)c1
active: [1] -32.9% | [2] -3.9% | [5] -51.6% | [9] -28.8%
inactive: [3] 60.3% | [4] 44.6% | [6] 42% | [7] 27.1% | [8] 40.6% | [10] 54.6%

COC(=O)c1oc2c(C(C)=O)c(OCCN3CCCCC3)ccc2c1C
inactive: [1] 110% | [2] 133% | [3] 226% | [4] 125% | [5] 105% | [6] 93.9% | [7] 102% | [8] 122% | [9] 96.5% | [10] 133%

Cc1ccc2[nH]c3nc4cccnc4c(C)c3c2c1
inactive: [1] 88.1% | [2] 92.6% | [3] 77.6% | [4] 79% | [5] 75.7% | [6] 92.7% | [7] 95.2% | [8] 100% | [9] 89.7% | [10] 119%

CC(C)C1(C(C)C)NC(=O)NC1=O
inactive: [1] 110% | [2] 103% | [3] 94.5% | [4] 101% | [5] 103% | [6] 93.3% | [7] 91.5% | [8] 106% | [9] 102% | [10] 95.9%

O=C(Nc1ccc(-n2ccc3c(NC(=O)c4ccccc4)nccc32)cc1)c1cccc(C(F)(F)F)c1
active: [2] 2.7% | [9] 6.29%
inactive: [1] 14.1% | [3] 43.9% | [4] 37.4% | [5] 17.7% | [6] 40.4% | [7] 16.5% | [8] 35.4% | [10] 48.1%

O=C(Cn1c2ccccc2c2ccncc21)N/N=C\c1ccc2ccccc2c1
active: [2] -8.93% | [3] 3.82% | [5] -25.9% | [8] 7.54%
inactive: [1] 23.8% | [4] 40.5% | [6] 13.8% | [7] 15.4% | [9] 19.4% | [10] 58.3%

CCn1c(SC)nnc1-c1cc2c([nH]c3ccccc32)c(-c2cccc(O)c2)n1
active: [3] -23.1% | [7] -16.2%
inactive: [1] 20.4% | [2] 50.7% | [4] 52.8% | [5] 15.5% | [6] 24.6% | [8] 36.7% | [9] 16.5% | [10] 41.3%

O=C(NC(=S)Nc1ccc(Cl)cc1)c1ccccc1
inactive: [1] 93.6% | [2] 87% | [3] 94.9% | [4] 105% | [5] 96.4% | [6] 105% | [7] 102% | [8] 85.5% | [9] 106% | [10] 96.2%

C[C@]12CC[C@@H]3c4ccc(O)c(N)c4CC[C@H]3[C@@H]1CC[C@@H]2O
inactive: [1] 101% | [2] 103% | [3] 94.3% | [4] 109% | [5] 110% | [6] 97.6% | [7] 99.5% | [8] 97.1% | [9] 96.7% | [10] 118%

CCC1S/C(=N\N=C(/C)c2ccco2)N(c2ccccc2)C1=O (stereo not given)
inactive: [1] 118% | [2] 86.8% | [3] 103% | [4] 104% | [5] 104% | [6] 76.6% | [7] 146% | [8] 92% | [9] 99.5% | [10] 108%

COc1ccc(-c2nnc(SCC(=O)Nc3ccc(C(=O)/C=C/c4ccc(OC)c(OC)c4)cc3)o2)cc1
inactive: [1] 74.8% | [2] 87.1% | [3] 87.5% | [4] 89.6% | [5] 66.9% | [6] 79.8% | [7] 75.9% | [8] 82.9% | [9] 77.1% | [10] 99.5%

COc1cc2ncnc(Oc3ccc(NC(=O)Nc4ccc(C5(C#N)CCCC5)cc4)c4ccccc34)c2cc1OC
active: [5] -49.3%
inactive: [1] 74.5% | [2] 35% | [3] 36.1% | [4] 36.7% | [6] 56.8% | [7] 50.2% | [8] 40% | [9] 47.7% | [10] 64.1%

CCOC(=O)c1noc2c1CCc1cn(Cc3cc(OC)cc(OC)c3)cc1-2
inactive: [1] 96.4% | [2] 75.4% | [3] 95.8% | [4] 113% | [5] 110% | [6] 92.8% | [7] 101% | [8] 103% | [9] 95.5% | [10] 105%

Nc1nc(-c2cc3c(cc2Cl)NC(=O)/C3=C/c2ccccc2)cs1
active: [9] 3.66%
inactive: [1] 35.5% | [2] 35.8% | [3] 64.8% | [4] 59.7% | [5] 40.3% | [6] 46.4% | [7] 24.7% | [8] 43% | [10] 76.1%

C=C1C(=O)O[C@H]2[C@H]1CC/C(COC(=O)c1ccccc1)=C\CC[C@@]1(C)O[C@@H]21
active: [1] -66.1% | [2] -62.7% | [8] -66.9% | [9] -88.6% | [10] -33.9%
inactive: [3] 68.8% | [4] 33.1% | [5] 26.8% | [6] 35% | [7] 12%

COc1ccc(C2CC(c3cc(Cl)c(C)cc3OC)=NN2c2ccc(S(N)(=O)=O)cc2)cc1OC (stereo not given)
inactive: [1] 75.9% | [2] 78.7% | [3] 83.6% | [4] 101% | [5] 78.4% | [6] 52.3% | [7] 84.6% | [8] 65.1% | [9] 77.9% | [10] 108%

CN1CCN(CC(O)COc2c(Br)c(Br)c(Br)c3c2OC(C)(C)C3)CC1 (stereo not given)
inactive: [1] 28.7% | [3] 90.7% | [4] 92.7% | [5] 56.4% | [6] 53%
active: [2] -12.8% | [7] -86% | [8] -59.5% | [9] 4.05% | [10] -89.2%

O=C1C(SCCO)=C(SCCO)C(=O)N1c1ccc(-c2ccccc2)cc1
inactive: [2] 70.2% | [3] 71.9% | [4] 106% | [5] 60.2% | [6] 93.3% | [7] 103% | [8] 62.5%
active: [1] -21.6% | [9] -45% | [10] -66.7%

COc1ccc(-c2nn(-c3ccc(NC(=O)c4ccc(Cl)c(C(F)(F)F)c4)cc3)cc2-c2ccncc2)cc1Cl
active: [1] -26% | [2] -39.5% | [7] -69.3% | [8] -14.6% | [9] -63.9%
inactive: [3] 31.1% | [4] 42.7% | [5] 13.5% | [6] 23.2% | [10] 50.2%

COc1cc(C(=O)NNC(=O)c2ccccc2O)cc(OC)c1OC
inactive: [1] 105% | [2] 80.6% | [3] 79.2% | [4] 93.3% | [5] 91.6% | [6] 70.9% | [7] 86.9% | [8] 81.3% | [9] 102% | [10] 109%

CN(C)c1ncc(C#Cc2c(F)cccc2F)c2ccccc12
inactive: [1] 88.1% | [2] 70.6% | [3] 108% | [4] 88.8% | [5] 80% | [6] 75.7% | [7] 83.5% | [8] 71.4% | [9] 85.2% | [10] 102%

O=C(Nc1ccc(-n2ccc3c(NC(=O)c4ccccc4)nccc32)cc1)Nc1cccc(C(F)(F)F)c1
inactive: [1] 19.7% | [3] 74.3% | [4] 65.8% | [5] 32.3% | [6] 13.6% | [7] 53.6% | [8] 78.6% | [9] 26.6% | [10] 60.3%
active: [2] -0.934%

CN(C)c1ccc(/C=N/n2c(-c3cc(F)c(Cl)cc3Cl)nn(CN3CCOCC3)c2=S)cc1
inactive: [1] 103% | [2] 110% | [3] 97.7% | [4] 99.4% | [5] 89% | [6] 103% | [7] 92.3% | [8] 94.8% | [9] 96.1% | [10] 108%

Reference: PubChem BioAssay (NCI)
